Screens: PubChem, The Scripps Research Institute Molecular Screening Center
Only some compounds are listed: those with a hit (about 3.4% of all), similar ones and a draw of the others.
MITF primary – human MITF inhibition, primary screen. O75030. AlphaScreen MITF homodimerization, bead proximity signal. inhibition, % at 2.6 µM. 650,000 tested, 0.91% active. AID 1259374; in the data active means inhibition above about 50%;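 further: 0% = vehicle wells with protein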
GPR151 activ – activates the human receptor GPR151; Q8TDV0; PathHunter beta-arrestin GPR151 cells, luminescence; activation, % at 11.2 µM; 650,000 tested, 1% active; in the data active means activation above about 4.9%;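 further: 0% = median of compound wells and 100% = cells with positive control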
FBW7 activator – activators of human E3 ligase FBW7; Q969H0; AlphaScreen FBW7–phospho-cyclin E peptide binding, activator screen; normalized activity (activation), % at 26.1 µM; 650,000 tested, 0.13% active; in the data active means normalized activity above about 1.9%;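 further: purified mutant Fbw7 with reduced substrate affinity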
TEAD-YAP inh – TEAD-YAP interaction inhibition; HEK-TIYL cells, TEAD-Gal4/YAP UAS-luciferase luminescence; inhibition, % at 9.12 µM; 640,000 tested, 1.4% active; AID 1259422; in the data active means inhibition above about 32%;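 further: 0% = median of test compound wells and 100% = reference inhibitor wells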
GPR151 confirm – confirmation of human GPR151 activators | shares compounds with GPR151 activ | GPR151 PathHunter beta-arrestin cells, luminescence, 90 min; % of EA-reagent control over plate median | activation, % at 11.2 µM | 6,700 tested, under 10 active | AID 1508609;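 active means mean percent activation across replicates above the confirmation screen cutoff of 4.91%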
GPR119 counter – activates human GPR119 in a GPR151 counter-screen. shares compounds with GPR151 activ. GPR119 PathHunter beta-arrestin cells, luminescence, 90 min; 0 = compound-well median, 100 = enzyme-acceptor control. activation, % at 11.2 µM. 6,700 tested, 0.3% active;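 active means mean percent activation in the counterscreen above 29.09%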;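 further: counterscreen on off-target GPR119 to flag nonselective hits from the GPR151 activator screen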
Numbers without * were called inactive; / = no result given; ! = not confirmed by another sample.

SMILES	MITF primary	GPR151 activ	FBW7 activator	TEAD-YAP inh	GPR151 confirm	GPR119 counter
CC(C)(C)n1nnnc1C(c1cccnc1)N1CCN(c2ccccc2F)CC1 (centres undefined)	2.8	8.4*	-0.1	4.7	0.3	9.7
COc1ccc(NC(=O)CCC(=O)Oc2ccc(C)cc2)cc1	-3.9	16.2*	0.2	1.2	-0.5	-6.3
Nn1c(SCC(=O)Nc2ccc(OCc3ccccc3)cc2)nnc1-c1ccco1	6.0	5.0*	-0.3	0.0	-0.5	-1.9
COc1ccc(CN2CCN(C/C=C/c3ccccc3)CC2)c(O)c1	18.7	-0.5	0.5	11.5	/	/
CC(=O)N1CCC(Nc2ccc3[nH]c(C(C)(C)C)cc3c2)CC1	10.4	-0.4	0.1	-8.4	/	/
COc1ccc(C[C@H](N)C(=O)N[C@@H]2[C@@H](CO)OC(n3cnc4c(N(C)C)ncnc43)[C@@H]2O)cc1 (some centres undefined)	-3.8	6.8*!	0.1	100.1*	1.8	-0.1
COc1ccccc1N1CCN(S(=O)(=O)c2cc(C)sc2C)CC1	15.6	6.1*	0.0	5.3	0.6	1.2
O=C1/C(=C\c2cccnc2)Oc2cc(O)ccc21	-29.2	1.3	0.1	8.9	/	/
Nc1ccc(O)c(C(=O)N=Nc2c(O)[nH]c3ccccc23)c1	22.6	1.2	-0.3	-5.2	/	/
COc1cccc(N2C(=O)CC(N3CCN(c4ccccn4)CC3)C2=O)c1 (centres undefined)	2.8	5.1*	0.1	0.2	-0.3	-6.4
COc1ccc(CCNS(=O)(=O)c2ccc3c(c2)OCCN3C)cc1OC	3.4	5.2*	0.7	-4.5	0.4	-3.7
CCc1ccc(CNCc2cc(NC(=O)c3ccccn3)cc(C(=O)N(C)C)c2)cc1	-4.7	10.1*	0.0	1.6	0.9	9.7
CCCC(C)NS(=O)(=O)c1c(C)cc(C)cc1C (centres undefined)	2.6	7.7*	0.3	-5.4	0.6	0.3
COc1ccccc1OCCCOc1ccc(C)cc1OC	1.7	-1.1	-0.1	-37.0	/	/
Fc1cc(-c2nc(Nc3cccc(Cn4cccn4)c3)ncc2F)cc(N2CCOCC2)c1	17.1	-1.7	0.1	-5.9	/	/
O=S(=O)(NC1=NCCC1)c1cccc(NS(=O)(=O)c2ccc3c(c2)OCCO3)c1	8.5	-1.0	0.2	1.7	/	/
CN(C(=O)CN1CCC(O)(c2ccccn2)CC1)C1CCCCC1	-2.9	-0.7	-0.3	-8.3	/	/
CCCNC(=O)C1CCCN(c2nnc(N3CCCC3=O)s2)C1 (centres undefined)	2.7	0.5	-0.1	2.7	/	/
CC(C)(C)c1ccc2c(c1)N(CC(=O)NC1CCCCCC1)C(=O)CO2	7.4	5.5*	-0.1	-9.0	1.3	1.6
CC(=O)Nc1ccc(NC(=O)COc2ccc(Br)cc2C)cc1	11.4	8.7*	0.0	-23.0	0.3	-4.2
O=C(NC1CCCC1)c1cc(=O)c(OCc2ccc(F)cc2)co1	2.6	-0.1	-0.1	-3.3	/	/
CC(C)[C@@H]1NC(=O)[C@H]2CN(C(=O)c3ccc(Cl)cc3)CCN2C1=O	-1.0	2.2	0.2	-1.9	/	/
COc1ccc(CCNc2ncnc3nc(-c4cccc(N)c4)[nH]c23)cc1	7.2	5.2*	-0.1	6.1	0.7	2.6
CCCCn1c(C)c(Cc2ccccc2)[nH]c1=O	-12.0	6.1*	-0.4	8.8	0.3	-0.3
CC(C)=CCN1CCN(Cc2ccc(-n3cccn3)cc2C)CC1CCO (centres undefined)	8.3	11.4*	0.0	-13.1	-0.1	-0.5
SMILES	MITF primary	GPR151 activ	FBW7 activator	TEAD-YAP inh	GPR151 confirm	GPR119 counter
O=C(NC1CCN(Cc2ccccc2)CC1)c1cccc(Nc2ncccn2)n1	2.3	-2.0	-0.2	4.7	/	/
CN1C(=O)NC(c2ccccc2Cl)C2=C1CC(C)(C)CC2=O (centres undefined)	-3.1	5.7*	-0.1	3.6	0.8	-3.4
O=C(Nc1ccc(Br)cc1)c1cc(S(=O)(=O)NCCc2ccc(Cl)cc2)ccc1F	15.7	1.1	-0.1	-0.5	/	/
O=C(OCCNC1=C(n2nnc3ccccc32)C(=O)c2ccccc2C1=O)c1ccccc1	7.2	-0.2	-1.1	-6.4	/	/
CCOC(=O)C1(Cc2cccc(OC)c2)CCN(CCO)CC1	15.1	7.9*	0.2	3.2	0.4	5.7
CCOC(=O)c1c(N)sc(-c2ccccc2)c1C	1.0	6.2*	-0.1	-40.0	-0.5	-1.8
